Common to all, as to assay: HT-SELEX; high values mean tight binding
Common to all, as to conditions: protein: recombinant; vector His6-GST; dsDNA, one strand shown

Assay [1] concerns the target T1, SALL4 ZFC4 WT (HT-SELEX) (Mus musculus, UniProt Q8BX22 870-940).
T1 sequence: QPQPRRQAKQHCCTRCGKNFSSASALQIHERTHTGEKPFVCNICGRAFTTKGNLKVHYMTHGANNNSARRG
In outline:
(§1)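 A 100 µl reaction of 10 mM Tris–HCl pH 7.5, 50 mM NaCl, poly(dI-dC) and DTT held purified recombinant mouse SALL4 zinc finger cluster 4 (residues 870–940, 1 µg) and library DNA (1.5 µg first cycle, 200 ng later) for 10 min at room temperature. Complexes captured on Ni2+ beads were washed, PCR-amplified and reselected for up to 6 cycles, in triplicate, then MiSeq-sequenced and scanned for 6-mers. Binding signal is the read fraction of each canonical k-mer expressed as fold change over the initial random library.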

Assay [2] deals with T2, SALL4 ZFC4 R900W (HT-SELEX) (Mus musculus, UniProt Q8BX22 870-940, R900W).
T2 sequence: T1 sequence with R31W
A digest of the protocol:
as §1

Assay [3] has as its target T3, SALL4 ZFC4 G921D (HT-SELEX) (Mus musculus, UniProt Q8BX22 870-940, G921D).
T3 sequence: T1 sequence with G52D
A digest of the protocol:
as §1

Where a chain is given by its changes, count along the chain named.

With CCCAGA, the binding signal in assay [1] was 0.431 ± 0.0214 fold-change vs cycle 0; in assay [2], 0.51 ± 0.0216 fold-change vs cycle 0; in assay [3], 0.583 ± 0.0525 fold-change vs cycle 0.

Take CAGCAA: the binding signal in assay [1] stood at 0.551 ± 0.0466 fold-change vs cycle 0; in assay [2] it was 0.641 ± 0.0279 fold-change vs cycle 0; in assay [3], 0.737 ± 0.0707 fold-change vs cycle 0.

On to CCTAGC, for which the binding signal in assay [1] is 0.4 ± 0.0405 fold-change vs cycle 0; in assay [2] it was 0.434 ± 0.0293 fold-change vs cycle 0; in assay [3], 0.55 ± 0.055 fold-change vs cycle 0.

For the sequence AAGTGG, the binding signal in assay [1] was determined as 0.762 ± 0.0311 fold-change vs cycle 0; in assay [2], 0.891 ± 0.0548 fold-change vs cycle 0; in assay [3], 0.909 ± 0.0639 fold-change vs cycle 0.

Turning to CCTTCA, the figures for the binding signal in assay [1], in assay [2] and in assay [3] were 0.899 ± 0.0192 fold-change vs cycle 0, 1.05 ± 0.0389 fold-change vs cycle 0 and 1.06 ± 0.0107 fold-change vs cycle 0, respectively.

With AATGGG, the results for the binding signal in assay [1], in assay [2] and in assay [3] were 0.774 ± 0.0508 fold-change vs cycle 0, 0.854 ± 0.0662 fold-change vs cycle 0 and 0.883 ± 0.0427 fold-change vs cycle 0, respectively.

Turning to CAATTC, the binding signal in assay [1] was 1.19 ± 0.016 fold-change vs cycle 0; in assay [2], 1.29 ± 0.063 fold-change vs cycle 0; in assay [3] it was 1.25 ± 0.0527 fold-change vs cycle 0.

CTGATA: the binding signal in assay [1] came out at 1.39 ± 0.0802 fold-change vs cycle 0; in assay [2], 1.44 ± 0.0817 fold-change vs cycle 0; in assay [3], 1.36 ± 0.068 fold-change vs cycle 0.

For the sequence AGACAG, the binding signal stood at 0.803 ± 0.00959 fold-change vs cycle 0 in assay [1], 0.914 ± 0.0204 fold-change vs cycle 0 in assay [2] and 0.943 ± 0.0351 fold-change vs cycle 0 in assay [3].

With ACTTCT, the figures for the binding signal in assay [1], in assay [2] and in assay [3] were 1.44 ± 0.0317 fold-change vs cycle 0, 1.64 ± 0.0808 fold-change vs cycle 0 and 1.45 ± 0.0874 fold-change vs cycle 0, respectively.

As to TCCAGA, the values for the binding signal in assay [1], in assay [2] and in assay [3] were 0.807 ± 0.0459 fold-change vs cycle 0, 0.894 ± 0.029 fold-change vs cycle 0 and 0.927 ± 0.0563 fold-change vs cycle 0, respectively.

On to ACTCGA, for which the binding signal in assay [1] worked out at 0.761 ± 0.0231 fold-change vs cycle 0; in assay [2], 0.839 ± 0.0214 fold-change vs cycle 0; in assay [3] it was 0.905 ± 0.00699 fold-change vs cycle 0.

Consider TCTAAA, for which the binding signal in assay [1] is 1.79 ± 0.0986 fold-change vs cycle 0; in assay [2], 1.85 ± 0.144 fold-change vs cycle 0; in assay [3], 1.67 ± 0.161 fold-change vs cycle 0.

Consider GGACAC, for which the binding signal was found to be 0.362 ± 0.012 fold-change vs cycle 0 in assay [1], 0.454 ± 0.013 fold-change vs cycle 0 in assay [2] and 0.559 ± 0.0612 fold-change vs cycle 0 in assay [3].

Take AATAGG: the binding signal in assay [1] worked out at 1.27 ± 0.0647 fold-change vs cycle 0; in assay [2] it was 1.39 ± 0.0729 fold-change vs cycle 0; in assay [3], 1.32 ± 0.0667 fold-change vs cycle 0.

Take TAGTGA: the binding signal in assay [1] was determined as 1.4 ± 0.0384 fold-change vs cycle 0; in assay [2], 1.53 ± 0.027 fold-change vs cycle 0; in assay [3] it was 1.43 ± 0.107 fold-change vs cycle 0.

For the sequence AACCCA, the binding signal in assay [1] came out at 0.813 ± 0.0466 fold-change vs cycle 0; in assay [2], 0.894 ± 0.0477 fold-change vs cycle 0; in assay [3] it was 0.963 ± 0.0141 fold-change vs cycle 0.

With GGCTAC, the binding signal in assay [1] is 0.316 ± 0.0371 fold-change vs cycle 0; in assay [2] it was 0.356 ± 0.0124 fold-change vs cycle 0; in assay [3], 0.493 ± 0.0659 fold-change vs cycle 0.

In the case of CGGAAA, the binding signal worked out at 0.548 ± 0.0301 fold-change vs cycle 0 in assay [1], 0.591 ± 0.00691 fold-change vs cycle 0 in assay [2] and 0.694 ± 0.0765 fold-change vs cycle 0 in assay [3].

As to AATACA, the results for the binding signal in assay [1], in assay [2] and in assay [3] were 2.08 ± 0.131 fold-change vs cycle 0, 1.92 ± 0.0574 fold-change vs cycle 0 and 1.74 ± 0.0979 fold-change vs cycle 0, respectively.

In the case of CTAGCC, the binding signal in assay [1] worked out at 0.314 ± 0.031 fold-change vs cycle 0; in assay [2], 0.395 ± 0.0257 fold-change vs cycle 0; in assay [3], 0.508 ± 0.064 fold-change vs cycle 0.

Regarding AGAATG, the binding signal is 1.34 ± 0.0249 fold-change vs cycle 0 in assay [1], 1.52 ± 0.0481 fold-change vs cycle 0 in assay [2] and 1.35 ± 0.0697 fold-change vs cycle 0 in assay [3].

Turning to CCTAAG, the binding signal in assay [1] turned out to be 0.941 ± 0.0158 fold-change vs cycle 0; in assay [2], 1.05 ± 0.0579 fold-change vs cycle 0; in assay [3], 1.05 ± 0.0419 fold-change vs cycle 0.

For TGACCA, the values for the binding signal in assay [1], in assay [2] and in assay [3] were 0.72 ± 0.0319 fold-change vs cycle 0, 0.823 ± 0.0121 fold-change vs cycle 0 and 0.899 ± 0.0281 fold-change vs cycle 0, respectively.

With AACCAT, the binding signal is 1.38 ± 0.0512 fold-change vs cycle 0 in assay [1], 1.42 ± 0.0463 fold-change vs cycle 0 in assay [2] and 1.41 ± 0.0967 fold-change vs cycle 0 in assay [3].

With TCGAGA, the binding signal in assay [1] worked out at 0.763 ± 0.0625 fold-change vs cycle 0; in assay [2] it was 0.863 ± 0.0493 fold-change vs cycle 0; in assay [3], 0.945 ± 0.0348 fold-change vs cycle 0.

With TGCTAA, the binding signal in assay [1] was 1.16 ± 0.0453 fold-change vs cycle 0; in assay [2] it was 1.24 ± 0.0475 fold-change vs cycle 0; in assay [3], 1.21 ± 0.0656 fold-change vs cycle 0.

For the sequence ATCTAG, the binding signal in assay [1] worked out at 1.35 ± 0.0842 fold-change vs cycle 0; in assay [2], 1.48 ± 0.0373 fold-change vs cycle 0; in assay [3], 1.41 ± 0.108 fold-change vs cycle 0.

With AAAAGA, the binding signal in assay [1] was 1.8 ± 0.0481 fold-change vs cycle 0; in assay [2], 1.94 ± 0.106 fold-change vs cycle 0; in assay [3] it was 1.7 ± 0.125 fold-change vs cycle 0.

CCCTAC: the binding signal worked out at 0.441 ± 0.0346 fold-change vs cycle 0 in assay [1], 0.512 ± 0.0309 fold-change vs cycle 0 in assay [2] and 0.603 ± 0.047 fold-change vs cycle 0 in assay [3].

For the origin of these results see article PMC9838217, “Structure of SALL4 zinc finger domain reveals link between AT-rich DNA binding and Okihiro syndrome”.
